# Screening data as filed in PubChem BioAssay.
# S1P4 antag: antagonists of human S1P4 receptor; S1P4-expressing cells, antagonist mode, reporter read-out; inhibition, % at 4.98 µM; 220,000 tested, 0.26% active; AID 1510; in the data active means inhibition above about 29%;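 further: 0% = wells stimulated with agonist and 100% = vehicle wells without agonist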
# Target sequence (O95977 whole entry, looked up): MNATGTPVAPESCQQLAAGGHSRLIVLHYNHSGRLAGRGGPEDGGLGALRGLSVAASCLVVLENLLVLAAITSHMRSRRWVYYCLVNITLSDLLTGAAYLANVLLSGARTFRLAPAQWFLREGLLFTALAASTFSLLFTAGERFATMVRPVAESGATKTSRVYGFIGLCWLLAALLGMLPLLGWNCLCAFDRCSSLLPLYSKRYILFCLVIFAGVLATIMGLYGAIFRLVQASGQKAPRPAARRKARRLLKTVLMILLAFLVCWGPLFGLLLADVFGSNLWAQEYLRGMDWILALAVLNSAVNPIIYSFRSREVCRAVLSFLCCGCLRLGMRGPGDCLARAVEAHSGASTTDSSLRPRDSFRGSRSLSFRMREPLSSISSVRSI
# Hsp70 activator: transcriptional activators of Hsp70 | 200,000 tested, 0.04% active | HeLa Hsp70 promoter luciferase reporter, luminescence; scaled: vehicle 0, proteasome-inhibitor control 100% | AID 1203 | activation, % at 10 µM;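 active means activation above the mean across all tested compounds plus 3 SD, cutoff set per campaign, cut at about 5.5% in these data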;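 further: 100% = MG132 at 30 µM as the positive control and 0% = DMSO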
# S1P4 ag: agonists of human S1P4 receptor. S1P4-expressing cell line, agonist reporter assay. activation, % at 4.98 µM. 220,000 tested, 0.35% active. O95977; in the data active means activation above about 11%;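 further: 0% = DMSO vehicle and 100% = reference agonist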
# CHOP inhibitor: blocks CHOP induction under ER stress; 220,000 tested, 3.8% active; CHO-K1 CHOP-promoter luciferase, tunicamycin-induced, 15-18 h; inhibition, % at 10 µM; AID 2732;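 active means compounds that reduced the stress-induced luciferase reporter signal by more than about 70% of percent inhibition, limit read from the data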;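 further: 0% = tunicamycin plus vehicle and 100% = wells without tunicamycin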
# The depositor's hits bear a star; x = no result shown. In the library only some 4.2% were active in any assay of this set; here they are far more common.
SMILES,S1P4 antag,Hsp70 activator,S1P4 ag,CHOP inhibitor
CCCCc1nnc(NC(=O)CN2C(=O)c3ccccc3C2=O)s1,-3,0,-2,-2
CCCCCn1c(SCC(=O)OCC)nc2cc(C(=O)N3CCC(C(N)=O)CC3)ccc2c1=O,-8,0,1,26
Cc1cc(Br)ccc1OCC(=O)N(Cc1nc(-c2ccccc2)no1)C(C)C,-23,0,0,95*
COc1ccc([N+](=O)[O-])cc1N(CC(O)CN(C)C)S(=O)(=O)c1ccccc1 (stereo unspecified),-15,-1,2,-8
CCOc1ccc(NC(=S)Nc2ccc(OCC)cc2)cc1,-11,0,1,8
Cc1ccc(N(C(=O)Cc2c[nH]c3ccccc23)C(C(=O)NC2CCCCC2)c2ccco2)cc1 (stereo unspecified),-6,0,1,88*
C#CCn1c(=NC(=O)c2ccc(Cl)s2)sc2cccc(OC)c21,-2,0,-2,79*
CC(C)(C)SCCNC(=O)COc1ccc(Cl)cc1,-18,0,0,13
Cc1ccc2c(c1)-c1c(ssc1=S)C(C)(C)N2C(=O)CSC1=NCCS1,5,0,0,16
O=S(=O)(NCc1ccccc1)c1ccc(S(=O)(=O)N2CCCCC2)cc1,-5,0,1,72*
Cc1nn(-c2nc(-c3ccco3)cc(C(F)(F)F)n2)c(C)c1Cl,-11,0,3,88*
Cc1ccc(Cc2cnc(NC(=O)c3ccco3)s2)cc1,-20,0,4,31
CC1=C(C(=O)Nc2cccnc2)C(c2cccnc2)n2ncnc2N1 (stereo unspecified),3,0,1,5
N=C1/C(=C\c2ccc(-c3cccc(Cl)c3)o2)C(=O)N=C2SC=C(c3ccccc3)N12,-4,0,1,-5
CCOC(=O)CC1C(=O)NCCN1S(=O)(=O)c1ccc(Cl)c(Cl)c1 (stereo unspecified),-22,0,0,-16
Cc1ccc(Cn2nc(-c3ccccc3)nc2-c2ccccc2)cc1,-21,0,-1,75*
Cc1ccc(CNC(=O)CO/N=C/c2ccc(C(C)(C)C)cc2)cc1,-10,0,3,95*
C=CCNc1nc(-c2ccc([N+](=O)[O-])cc2)cs1,-9,0,0,-34
CCOC(=O)c1c(-c2ccc(C)o2)csc1NC(=O)CN1CCCCC1,4,0,-1,35
CSCC[C@H](NC(=O)OC(C)(C)C)c1nnc(SCC(=O)Nc2c(C)cccc2C)o1,-24,1,1,16
O=S(=O)(NCc1ccc2c(c1)OCO2)c1ccc2c(c1)oc1ccccc12,-6,0,2,95*
Cc1cc(C)nc(NS(=O)(=O)c2ccc(N/C=C\C(=O)c3ccc(Cl)cc3)cc2)n1,-12,0,-2,82*
COc1ccc(-n2c(Cc3cccn3C)nnc2SCC(=O)Nc2ccc(Cl)cc2)cc1,20,0,0,71*
Cc1cc(=O)oc2cc(Oc3ccc(C(N)=O)cc3[N+](=O)[O-])ccc12,1,x,-1,14
Clc1cccc(C2CCN(Cc3nc(COc4ccccc4)no3)C2)c1 (stereo unspecified),-1,0,2,4
SMILES,S1P4 antag,Hsp70 activator,S1P4 ag,CHOP inhibitor
COC(=O)c1cc(NC(=O)c2ccc(OC)cc2)c(=O)oc1C,3,1,0,-1
O=C1CSC(c2ccccc2)N1Nc1nc(N2CCOCC2)nc(N2CCOCC2)n1 (stereo unspecified),-15,0,-1,-35
CC1CCN(Cc2nc(Cl)c3c4c(sc3n2)CCC4)CC1,1,0,2,-27
COC(=O)c1c(C)oc2ccc(N(C(=O)Oc3ccccc3)S(=O)(=O)c3ccc(Cl)c([N+](=O)[O-])c3)cc12,-10,0,0,83*
FC(F)(F)c1ccc(N2CCN(c3ncnc4c3nnn4Cc3ccccc3)CC2)nc1,-10,0,1,91*
O=S(=O)(N1CCCCC1)N1CCN(c2cc(Cl)ccc2Cl)CC1,-4,0,1,11
COc1cc(C(=O)NNC(=S)NC(=O)c2ccc(Cl)cc2)cc(OC)c1OC,0,0,1,8
CC(C)(C)CC(C)(C)NC(=O)c1ccc2snnc2c1,-3,x,-1,10
Cc1ccc(-c2onc3ccc(Cl)cc23)cc1,-5,0,0,64
CCOc1ccc(-c2[nH]ncc2Oc2ccccc2OCC)c(O)c1,-22,0,4,80*
CCOc1ccccc1NC(=O)NC(=O)N(C)S(C)(=O)=O,10,0,0,8
CCCC(=O)N=C1SC2CS(=O)(=O)CC2N1c1ccc(-c2nc3ccc(C)cc3s2)cc1 (stereo unspecified),-21,0,2,77*
Cc1ccccc1Cn1cc(NC(=O)c2noc3c2CC(C(C)(C)C)CC3)cn1 (stereo unspecified),-25,0,-1,86*
CC(C)NS(=O)(=O)c1ccc(Oc2ncc(C(F)(F)F)cc2Cl)cc1,-9,0,1,38
C=CCN1C(=O)/C(=C/c2ccc(N(C)C)cc2)S/C1=N\c1nnc(CC)s1,-16,0,0,104*
CN(C)/C=C(\C#N)C(=O)Nc1ccc(F)c(Cl)c1,-13,x,-3,-20
CCOC(=O)c1sc2nc3c(SCC(=O)O)cc(C(=O)c4cc(F)ccc4O)cn3c(=O)c2c1C,-8,0,-1,25
CCOC(=O)c1sc(-c2ccc(Br)cc2)cc1N,-17,0,0,81*
O=C(Nc1ccccc1)Nc1cccc(Cl)c1,13,0,2,95*
Cc1cccc2sc(NC(=O)C3CCCN(S(=O)(=O)c4cccc5nonc45)C3)nc12 (stereo unspecified),-14,0,-3,81*
O=C(CN1C(=O)/C(=C\c2ccc(F)cc2)Oc2ccccc21)N1CCN(c2ccccn2)CC1,-9,0,-1,90*
CCOC(=O)c1sc(NS(=O)(=O)c2cc(C)ccc2C)nc1C,2,0,1,10
OC(COc1ccc2cc(Br)ccc2c1)CN1CCN(c2ccccn2)CC1 (stereo unspecified),2,0,0,79*
Oc1ccccc1CN1CCC(C(O)(c2ccccc2)c2ccccc2)CC1,-15,0,1,13
CC(/C=N/n1c(-c2cc(C)[nH]n2)n[nH]c1=S)=C\c1ccccc1,-4,0,-1,11
CCOc1ccccc1Nc1nc(-c2sc(NC(=O)c3ccc([N+](=O)[O-])cc3)nc2C)cs1,4,0,1,82*
O=C(CCC1CCCCC1)Nc1ccccc1-c1ccccc1,-7,0,2,60
Cc1cccc(NC2SC(=O)N(CC(=O)O)C2=O)c1 (stereo unspecified),-11,0,-3,24
O=C(COc1ccc(Cl)cc1)NCc1nnc(SCC(=O)N2CCCC2)o1,4,0,1,0
Cn1c(COc2ccccc2)nnc1SCCSc1nnc(COc2ccccc2)n1C,-9,0,0,45
